About 83,000 compounds went through this panel and 20% of them were active in at least one assay; those are over-represented in the sample as a whole.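 The endpoint reported here, percent growth, reads 100 for growth as untreated, 0 for no net growth and -100 for all cells dead.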 Values without a mark were called inactive. Activity calls are given as the source filed them. Rule for the calls: active = growth percent below 10; inactive = the rest.
Tests used:
Assay in all cases: NCI-60 one-dose screen, 48 h (100 = growth as untreated, 0 = no growth, -100 = all killed)
Conditions in all cases: 10 µM unless noted
SK-MEL-2 melanoma = tested on: SK-MEL-2 melanoma
EKVX NSCLC = tested on: EKVX NSCLC
SN12C renal = tested on: SN12C renal
UO-31 renal = tested on: UO-31 renal
TK-10 renal = tested on: TK-10 renal
ACHN renal = tested on: ACHN renal
CAKI-1 renal = tested on: CAKI-1 renal
A498 renal = tested on: A498 renal
CCRF-CEM leukemia = tested on: CCRF-CEM leukemia
MOLT-4 leukemia = tested on: MOLT-4 leukemia
SR leukemia = tested on: SR leukemia
OVCAR-5 ovarian = tested on: OVCAR-5 ovarian
OVCAR-4 ovarian = tested on: OVCAR-4 ovarian
SK-OV-3 ovarian = tested on: SK-OV-3 ovarian
IGROV1 ovarian = tested on: IGROV1 ovarian
OVCAR-3 ovarian = tested on: OVCAR-3 ovarian
NCI/ADR-RES ovarian = tested on: NCI/ADR-RES ovarian
OVCAR-8 ovarian = tested on: OVCAR-8 ovarian
HS 578T breast = tested on: HS 578T breast
RPMI-8226 leukemia = tested on: RPMI-8226 leukemia

| SMILES | growth (SK-MEL-2 melanoma) | growth (EKVX NSCLC) | growth (SN12C renal) | growth (UO-31 renal) | growth (TK-10 renal) | growth (ACHN renal) | growth (CAKI-1 renal) | growth (A498 renal) | growth (CCRF-CEM leukemia) | growth (MOLT-4 leukemia) | growth (SR leukemia) | growth (OVCAR-5 ovarian) | growth (OVCAR-4 ovarian) | growth (SK-OV-3 ovarian) | growth (IGROV1 ovarian) | growth (OVCAR-3 ovarian) | growth (NCI/ADR-RES ovarian) | growth (OVCAR-8 ovarian) | growth (HS 578T breast) | growth (RPMI-8226 leukemia) |
| --- | --- | --- | --- | --- | --- | --- | --- | --- | --- | --- | --- | --- | --- | --- | --- | --- | --- | --- | --- | --- |
| Fc1cc(-c2cnc3nonc3n2)c(Cl)cc1Cl | 102% | 102% | 91.8% | -28.3% (active) | 72.4% | 18.1% | 85% | 95.7% | -12.7% (active) | 20.2% | 86.5% | 88.6% | 59.6% | 98.5% | 77% | 10.3% | 102% |  |  |  |
| CC1OC(n2c3ccccc3c3c4c(c5c6ccccc6[nH]c5c32)C(=O)N(CCN2CCOCC2)C4=O)CC(O)C1O (stereo not given) | 99.7% | 56.7% | 19.8% | 25.5% | 58.5% | 8.9% (active) | 14.9% | 47.5% | 27% | 6.7% (active) | 10.7% | 61.7% | 46.5% | 6.84% (active) | 48.3% | 48.2% | 26.4% | 32.4% | 63.6% |  |
| C=CCN1C(=O)/C(=c2\sc3n(c2=O)C2C(NN=3)N(CC)C(=O)N2CC)c2ccccc21 (stereo not given) | 46.5% | 37.3% | 35.8% | 48.3% | 60.6% | 37.6% | 43.2% | 10.7% | 12.8% | 19.1% | 23.8% | 44.9% | 65.6% | 34.2% | 35.4% | -11.4% (active) | -1.04% (active) | 19% | 59.4% |  |
| COc1ccc(N=C2CSc3nnc(-c4cc(F)c(Cl)cc4Cl)n3N2)cc1 | 25.8% | 10.8% | 7.26% (active) | -69.5% (active) | -48.1% (active) | -26.2% (active) | -11.2% (active) | -41.7% (active) | -24.4% (active) | -4.82% (active) |  | -20.5% (active) | -59.2% (active) | -42.3% (active) | -45.1% (active) | -74% (active) | 9.18% (active) | 6.26% (active) | -43.8% (active) | -23.5% (active) |
| O=C(CC(=O)c1cccc(Cl)c1)c1cccc(Cl)c1 | 60.4% | 20.5% | 23.2% | 42.7% | 46.6% | 31.2% | 23.4% | 79.2% | 11.4% | 21.7% | 2.96% (active) | 46.8% | 42% | 47.5% | 34.1% | 32% | 8.52% (active) | 21.9% |  |  |
| CSC1=N/C(=C\c2cccc(OCc3ccc(Cl)cc3)c2)C(=O)N1 | 87.9% | 75.5% | 80.9% | 67.2% | 78.9% | 87.1% | 80.6% | 62.1% | 98.3% | 90.5% | 80.9% | 106% | 56.9% | 98.5% | 86.7% | 84.2% | 79% | 86.1% | 104% |  |
| Cn1cnc([N+](=O)[O-])c1S(=O)(=O)Oc1ccccc1 | 98.2% | 103% | 99.2% | 75.1% | 101% | 17.1% | 62.9% | 108% | 6.29% (active) | 76.5% | 56.1% | 103% | 112% | 101% | 85.7% | 1.83% (active) | 92% | 100% | 105% |  |
| CC(C)(C)c1nn(-c2ccccc2)c2c1C(=O)CSC(c1ccc3c(c1)OCO3)N2 (stereo not given) | 101% | 80.2% | 91.3% | 74.8% | 103% | 107% | 81.4% | 113% | 98.1% | 86% |  | 95.7% | 103% | 95.4% | 88.5% | 93.2% | 88.2% | 109% | 101% | 102% |
| CCN(CC)CCNC(=O)n1cc(-c2ccncc2)c(-c2ccc(Cl)c(OC)c2)n1 | 96.1% | 61.8% | 90.7% | 69.2% | 26.9% | 77.6% | 99.7% | 95.5% | 98.3% | 82% | 80.7% | 98.8% | 92.6% | 75.5% | 88.8% | 101% | 83.5% | 31% | 90.1% |  |
| CO[C@H](C(=O)[C@@H](O)[C@@H](C)O)[C@@H]1Cc2cc3cc(O[C@H]4C[C@@H](O[C@H]5C[C@@H](O)[C@H](O)C(C)O5)[C@H](O)C(C)O4)c(C)c(O)c3c(O)c2C(=O)[C@H]1O[C@H]1C[C@@H](O[C@H]2C[C@@H](O[C@H]3C[C@](C)(O)C(=O)C(C)O3)[C@@H](O)C(C)O2)[C@H](O)C(C)O1 (stereo not given in full) | -57.6% (active) | 0.189% (active) | 13.6% | -11.3% (active) | -10.9% (active) | 2.84% (active) | 1.12% (active) | -33% (active) | 10.3% | 1.04% (active) |  | 13.1% | 8.45% (active) | 9.52% (active) | 12.2% | -12.5% (active) | 76% | 2.48% (active) | -13.8% (active) | -21% (active) |
| COc1ccc(-c2cnnn2-c2nonc2-n2cccc2)cc1 | 54.6% | 55.6% | 43.9% | 44.2% | 63.7% | 48.2% | 45.5% | -4.22% (active) | 14.1% | 5.61% (active) |  | 37.2% | 42.9% | -4.76% (active) | 28.9% | -38.9% (active) | 6.88% (active) | 31.3% | -1.93% (active) | 27.9% |
| CC(=O)OC[C@H]1O[C@@H](n2c(=O)cc(N)[nH]c2=O)C(OC(C)=O)[C@@H]1OC(C)=O (stereo not given in full) | 105% | 104% | 103% | 78.6% | 97.8% | 101% | 88.8% | 98.1% | 111% | 108% |  | 99.8% | 110% | 106% | 103% | 114% | 103% | 99.4% | 95.7% | 103% |
| O=C1/C(=C/N2N=C(c3ccc(Cl)cc3)CC2c2ccccc2O)SC(=S)N1c1cccc(C(F)(F)F)c1 (stereo not given) | 90.7% | 52.5% | 52.6% | 24.9% | 78.3% | 55.3% | 55.5% | 65.8% | 30% | 8.36% (active) | 42% | 82.3% | 37% | 74% | 43.7% | 54.6% | 56.4% | 59.7% | 71% |  |
| O=C(NCCN1CCCC1)n1cc(-c2ccncc2)c(-c2cc(O)cc(Cl)c2)n1 | 90.8% | 119% | 82.5% | 100% | 78.6% | 82.2% | 109% | 103% | 85.7% | 82.7% | 49.6% | 113% | 118% | 86.1% | 109% | 116% | 101% |  | 99.6% |  |
| COc1cccc(NC(=O)OC(C)C)c1 | 136% | 94.7% | 98.6% | 82.1% | 100% | 101% | 86.4% | 92.7% | 3.14% (active) | 99% | 92.4% | 96.4% | 93.1% | 104% | 99.7% | 121% | 98.4% | 106% | 99% |  |
| CC(C)(C)[Si](C)(C)OC1[C@@H](CNC(N)=O)O[C@@H](n2cnc3c(NC(=O)Nc4ccccc4)ncnc32)[C@H]1O[Si](C)(C)C(C)(C)C (stereo not given in full) | 80.9% | 59.7% | -33.7% (active) | 40.9% | 84.5% | 40.2% | 92.2% | 81% | 47.9% | 23.5% |  | 82.5% | 50.3% | 93.6% | 56.1% | 61.1% | 58.5% | 59.9% | 58.7% | 47.6% |

— PubChem BioAssay (NCI)
